The record followed here is PubChem BioAssay (Tox21).

A number with no mark means an inactive call. Inconclusive results are not listed. Activity calls are given as the source filed them. Unless noted, the call rests on the fitted dose curve; in most records, active means well fitted curve in the direction sought with a large enough effect in the repeat runs; inconclusive means weak or mixed curves; inactive means no such curve, though single readings can be large; an effect the other way counts as inactive or inconclusive.

Test [1] in a line: qHTS RealTime-Glo MT Cell Viability Assay in HEK293 cells - 0 hour (AID 1224880). Further: nearly all actives have a fitted effect of over 45% in size. Further: potency means the concentration at half of the fitted maximal effect. The method in brief:
(§1)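 Tox21 screen in HEK293 using RealTime-Glo MT chemistry, with cells and reagent co-dispensed. Luminescence proportional to viable cell number was captured at intervals during 40 h compound exposure at 37 C.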

A short description of test [2]: A CellTox Green Cytotoxicity Assay to monitor cytotoxicity in HEK293 cells - 32 hour (AID 1224881). Further: nearly all actives have a fitted effect of over 40% in size. Further: potency means the concentration at half of the fitted maximal effect. The method in brief:
(§2)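 Seeding of HEK293 cells together with cytotoxicity dye preceded a 5 h incubation at 37 C/5% CO2. Test compounds in DMSO were then added and fluorescence monitored across 40 h.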

A short description of test [3]: A CellTox Green Cytotoxicity Assay to monitor cytotoxicity in HepG2 cells - 0 hour (AID 1224882). Further: nearly all actives have a fitted effect of over 35% in size. Further: potency means the concentration at half of the fitted maximal effect. The gist of the method: (§3)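 Nonlytic assay: viable cells exclude the dye, so fluorescence scales with cell death. HepG2 at 600 cells/well, compounds added after 5 h, signal read across 40 h.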
Test [4] in a line: A CellTox Green Cytotoxicity Assay to monitor cytotoxicity in HepG2 cells - 32 hour (AID 1224883). Further: nearly all actives have a fitted effect of over 50% in size. Further: potency means the concentration at half of the fitted maximal effect. The method in brief:
as §3

Test [5] in a line: A CellTox Green Cytotoxicity Assay to monitor cytotoxicity in HEK293 cells - 8 hour (AID 1224884). Further: nearly all actives have a fitted effect of over 35% in size. Further: potency means the concentration at half of the fitted maximal effect. The method in brief:
as §2

The nature of test [6]: qHTS RealTime-Glo MT Cell Viability Assay in HepG2 cells - 16 hour (AID 1224885). Further: nearly all actives have a fitted effect of over 50% in size. The gist of the method:
(§4)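 Tox21 10K library screened in qHTS format on HepG2 cells carrying RealTime-Glo reagents. Compounds were added after a 5 h preincubation, and the luminescent signal from continuous culture was measured repeatedly during 40 h treatment.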
A general note: Quantitative high-throughput screening tests each substance at several concentrations.

A short description of test [7]: qHTS RealTime-Glo MT Cell Viability Assay in HEK293 cells - 8 hour (AID 1224887). Further: top concentration of the series differs between compounds; nearly all actives have a fitted effect of over 50% in size. The gist of the method:
as §1

Test [8] in a line: A CellTox Green Cytotoxicity Assay to monitor cytotoxicity in HEK293 cells - 16 hour (AID 1224888). Further: nearly all actives have a fitted effect of over 35% in size. Further: potency means the concentration at half of the fitted maximal effect. The gist of the method: as §2
Test [9] can be described thus: qHTS RealTime-Glo MT Cell Viability Assay in HepG2 cells - 0 hour (AID 1224889). Further: nearly all actives have a fitted effect of over 50% in size. The method in brief:
as §4

Test [10] is described as follows: A CellTox Green Cytotoxicity Assay to monitor cytotoxicity in HepG2 cells - 8 hour (AID 1224890). Further: nearly all actives have a fitted effect of over 45% in size. Further: potency means the concentration at half of the fitted maximal effect. The method in brief:
as §3

Test [11] can be described thus: qHTS assay to identify small molecule antagonists of the estrogen receptor alpha (ER-alpha) signaling pathway using the BG1 cell line in the presence of 0.1 nM 17-beta-estradiol - cell viability counter screen (AID 1259241). Further: nearly all actives have a fitted effect of over 40% in size. The method in brief: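 Cytotoxicity counter-screen: live-cell protease activity measured by fluorescence (30 min reagent step) in the same wells. Cells were VM7Luc4E2 with endogenous ER-alpha and ERE-driven luciferase, treated 22 hr at 37C alongside 0.1 nM 17beta-estradiol final.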

A short description of test [12]: qHTS assay to identify small molecule antagonists of the androgen receptor (AR) signaling pathway using the MDA cell line in the presence of 0.5 nM R1881 - cell viability counter screen (AID 1259242). Further: nearly all actives have a fitted effect of over 45% in size. The gist of the method: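 R1881 at 0.5 nM final stimulated MDA-kb2 cells during 16 hr compound treatment at 37C. Cytotoxicity read: CellTiter-Fluor fluorescence after 30 min.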

Test [13] concerns the target Androgen receptor (Homo sapiens) (UniProt P10275). Kind of test: qHTS assay to identify small molecule antagonists of the androgen receptor (AR) signaling pathway using the MDA cell line in the presence of 0.5 nM R1881 (AID 1259243). Further: nearly all actives have a fitted effect of over 50% in size. The gist of the method: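 We exposed MDA-kb2 cells to compounds under 0.5 nM R1881 stimulation for 16 hr at 37C and quantified MMTV-driven luciferase by luminescence.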

Test [14] in a line: qHTS assay to identify small molecule HDAC inhibitors (AID 1259364).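 Further: wild-type HCT-116 cells with endogenous class I/II HDAC activity; top concentration of the series differs between compounds; nearly all actives have a fitted effect of over 45% in size.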 The method in brief:
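Relative class I and II HDAC activity is taken from the luminogenic signal in HCT-116 cells, with compound exposure 2 hr and reagent development 30 min at room temperature.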

Test [15] in a line: qHTS assay to identify small molecule HDAC inhibitors - cell viability counter screen (AID 1259365). The gist of the method:
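CellTiter-Glo luminescence (30 min, room temperature) reported viability after a 2 h compound exposure at 37 C. Cells: wild-type HCT-116, 1,500 per well, seeded the night before.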

Test [16] in a line: qHTS assay to identify small molecule agonists of the sonic hedgehog signaling (Shh) pathway - cell viability counter screen (AID 1259366). Further: nearly all actives have a fitted effect of over 50% in size. The method in brief: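 Cytotoxicity counter screen: CellTiter-Fluor reagent added after 23 h compound exposure, then 1 h at 37C and fluorescence read. Cells were 3T3 Gli1-Luc, seeded 2,000 per well and dosed 4 h post-plating.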
Test [17] is described as follows: qHTS assay to identify small molecule antagonists of the sonic hedgehog signaling (Shh) pathway - cell viability counter screen (AID 1259367). Further: nearly all actives have a fitted effect of over 55% in size. The method in brief:
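Cells: 3T3 Gli1-Luc, 2,000/well, 4 hr pre-incubation. Compounds in DMSO, then conditioned medium. Incubation 24 hr, 37C, 5% CO2. CellTiter-Fluor at 23 hr, 1 hr, fluorescence.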

A short description of test [18]: qHTS RealTime-Glo MT Cell Viability Assay in HEK293 cells - 24 hour (AID 1224886). The gist of the method:
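Luminescence generated by NanoLuc from substrate produced by living HEK293 cells served as the viability signal. Each value reflects the reading at its stated time point during continuous 40 h compound exposure at 37 C.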

Test [19] addresses Estrogen receptor (Homo sapiens) (UniProt P03372). Kind of test: qHTS assay to identify small molecule antagonists of the estrogen receptor alpha (ER-alpha) signaling pathway using the BG1 cell line in the presence of 0.1 nM 17-beta-estradiol (AID 1259244). Further: nearly all actives have a fitted effect of over 50% in size. The gist of the method:
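VM7Luc4E2; 4xERE-luciferase; 0.1 nM E2 final; 22 h co-incubation, 37C; ONE-Glo luminescence after 30 min at room temperature.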

Test [20] can be described thus: qHTS assay to identify small molecule phospholipidosis (PLD) inducers (AID 1259344; active means well fitted curve in the direction sought with a large enough effect; an effect the other way counts as inactive or inconclusive). The gist of the method: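 Phospholipidosis is scored by imaging LipidTOX-stained pits in HepG2 cells exposed to compound for 24 h at 37 C; pit counts and integrated intensities per well and per cell serve as outputs.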

Chain of Estrogen receptor (Homo sapiens) (P03372 whole entry, looked up): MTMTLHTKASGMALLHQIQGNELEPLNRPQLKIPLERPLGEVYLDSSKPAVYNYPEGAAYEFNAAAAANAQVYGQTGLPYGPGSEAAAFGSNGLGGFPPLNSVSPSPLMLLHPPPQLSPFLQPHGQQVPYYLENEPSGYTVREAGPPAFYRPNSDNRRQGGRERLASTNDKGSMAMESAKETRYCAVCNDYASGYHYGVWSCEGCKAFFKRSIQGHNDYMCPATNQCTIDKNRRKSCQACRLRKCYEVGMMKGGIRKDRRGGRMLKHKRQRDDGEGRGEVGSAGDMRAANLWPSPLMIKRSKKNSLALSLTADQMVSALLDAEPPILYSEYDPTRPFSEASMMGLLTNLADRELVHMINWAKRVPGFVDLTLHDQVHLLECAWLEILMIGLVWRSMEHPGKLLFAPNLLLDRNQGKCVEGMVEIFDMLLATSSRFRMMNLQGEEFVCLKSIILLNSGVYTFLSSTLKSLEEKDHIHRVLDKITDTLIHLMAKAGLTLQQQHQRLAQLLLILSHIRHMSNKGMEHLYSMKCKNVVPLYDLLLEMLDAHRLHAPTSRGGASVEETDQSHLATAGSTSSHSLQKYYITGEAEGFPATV
Chain of Androgen receptor (Homo sapiens) (P10275 whole entry, looked up): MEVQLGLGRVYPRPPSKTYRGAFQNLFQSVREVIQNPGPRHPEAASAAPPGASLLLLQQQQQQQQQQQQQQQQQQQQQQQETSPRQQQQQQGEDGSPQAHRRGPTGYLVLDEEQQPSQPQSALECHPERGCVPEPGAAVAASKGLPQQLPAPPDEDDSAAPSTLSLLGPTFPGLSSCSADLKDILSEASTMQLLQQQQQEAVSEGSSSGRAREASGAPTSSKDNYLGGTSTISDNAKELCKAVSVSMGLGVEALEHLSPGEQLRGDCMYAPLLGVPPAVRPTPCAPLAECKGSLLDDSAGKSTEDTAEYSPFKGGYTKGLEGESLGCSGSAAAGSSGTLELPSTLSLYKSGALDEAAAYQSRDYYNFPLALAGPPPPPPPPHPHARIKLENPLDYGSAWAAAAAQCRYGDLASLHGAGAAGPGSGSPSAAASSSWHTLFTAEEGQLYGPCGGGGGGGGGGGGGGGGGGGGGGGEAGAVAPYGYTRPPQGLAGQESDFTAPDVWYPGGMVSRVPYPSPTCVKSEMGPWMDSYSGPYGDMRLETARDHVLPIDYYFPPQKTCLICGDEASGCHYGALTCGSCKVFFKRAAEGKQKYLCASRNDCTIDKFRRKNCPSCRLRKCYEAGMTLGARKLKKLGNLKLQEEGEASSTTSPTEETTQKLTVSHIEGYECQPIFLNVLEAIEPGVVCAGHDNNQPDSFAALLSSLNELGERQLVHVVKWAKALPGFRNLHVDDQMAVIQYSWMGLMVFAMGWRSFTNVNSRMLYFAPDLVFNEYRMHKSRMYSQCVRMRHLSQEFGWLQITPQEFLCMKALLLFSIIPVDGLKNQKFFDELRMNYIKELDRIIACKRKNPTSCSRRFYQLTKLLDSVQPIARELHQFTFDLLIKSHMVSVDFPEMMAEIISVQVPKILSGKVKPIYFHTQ

`CCCCCCCCCCCCCCCCC(=O)O`: the Potency entry in [1], in test [2], in test [3], in test [4], in [5] and in [7] was “inactive” throughout. The Potency entry in test [8], in test [9], in [10], in test [11], in [12] and in test [13] was “inactive” in each case. The Potency result in [14], in test [16] and in test [17] was “inactive” each time. For the same compound, the compound was called inactive in test [6] and in test [15].
With `CCCCCCOC(=O)c1ccccc1`, the Potency result in test [1], in test [2], in test [3], in test [4], in [5] and in test [18] was “inactive” each time. Also, the Potency entry in test [7], in [8], in test [10], in [11], in test [12] and in [19] was “inactive” throughout. Besides, the Potency result in [14], in test [16] and in test [17] was “inactive” each time. For the same compound, the outcome in [6] and in test [15] was inactive.
`CC(=O)OCC(=O)[C@@]1(O)CC[C@H]2[C@@H]3CCC4=CC(=O)C=C[C@]4(C)[C@@]3(F)[C@@H](O)C[C@@]21C`: in [1], the Potency is 7.56 µM (active). The Potency entry in [2], in [3], in test [4], in test [5], in test [18] and in test [7] was “inactive” each time. The Potency result in test [8], in test [10], in test [11], in test [12], in [20] and in [14] was “inactive” throughout. Also, in test [16], the Potency result is “inactive”. For the same compound, the compound was classed as inactive in test [6] and in [15].
On to `CCCCCCCCCCCCCCCCN`, for which the Potency result in test [1], in test [7], in test [9], in test [11], in test [12] and in test [19] was “inactive” each time. Besides, the Potency entry in [20], in test [14], in [16] and in [17] was “inactive” throughout. For the same compound, the Potency was 16.9 µM (active) in test [2]; 21.3 µM (active) in [3]; 23.9 µM (active) in test [4]; 19 µM (active) in test [5]; 19 µM (active) in test [8]; 21.3 µM (active) in test [10]. Further, the compound was called inactive in test [6].
Take `CC(O)C(C)O` (stereo not given): the Potency result in test [1], in [2], in test [3], in test [4], in test [5] and in [7] was “inactive” in each case. The Potency entry in test [8], in [9], in test [10], in test [11], in [12] and in test [14] was “inactive” in each case. For the same compound, the Potency result in [16] and in test [17] was “inactive” each time. Moreover, the compound was called inactive in [6] and in [15].
As to `O=c1[nH]nc(-c2ccc([N+](=O)[O-])o2)o1`, the Potency result in test [1], in [2], in [3], in [4], in test [5] and in test [7] was “inactive” each time. For the same compound, the Potency entry in test [8], in test [10], in [19] and in test [14] was “inactive” each time. Further, the compound was called inactive in test [6] and in test [15].
Regarding `CS(C)=O`, the Potency result in test [1], in [2], in test [3], in [4], in test [5] and in [7] was “inactive” each time. Further, the Potency entry in test [8], in [9], in [10], in test [11], in test [12] and in test [14] was “inactive” in each case. For the same compound, the Potency result in test [16] and in test [17] was “inactive” each time. Moreover, the call in [6] was inactive.
With `O=C(Nc1ccc2c(c1)Cc1ccccc1-2)C(F)(F)F`, the Potency entry in [1], in [2], in test [3], in test [4], in [5] and in test [7] was “inactive” in each case. The Potency result in test [8], in test [9], in test [10], in test [11], in test [12] and in test [16] was “inactive” in each case. Moreover, the Potency result in [17] was “inactive”. Also, the compound was classed as inactive in [6] and in test [15].
